Bioassay records: PubChem, National Center for Advancing Translational Sciences (NCATS)
Compounds with a hit are over-represented: about 7.3% of the library has one in this group of screens.
FLuc counter = firefly luciferase modulation, counter-screen for miR-21 project. P08659. purified FLuc, Km substrates, luminescence inhibition. Potency, µM (series often up to 57.5 µM), usual class: inhibitors. 360,000 tested, 6.9% active. AID 588342; note: nearly all actives have a fitted effect of over 55% in size
Target sequence (P08659 whole entry, looked up): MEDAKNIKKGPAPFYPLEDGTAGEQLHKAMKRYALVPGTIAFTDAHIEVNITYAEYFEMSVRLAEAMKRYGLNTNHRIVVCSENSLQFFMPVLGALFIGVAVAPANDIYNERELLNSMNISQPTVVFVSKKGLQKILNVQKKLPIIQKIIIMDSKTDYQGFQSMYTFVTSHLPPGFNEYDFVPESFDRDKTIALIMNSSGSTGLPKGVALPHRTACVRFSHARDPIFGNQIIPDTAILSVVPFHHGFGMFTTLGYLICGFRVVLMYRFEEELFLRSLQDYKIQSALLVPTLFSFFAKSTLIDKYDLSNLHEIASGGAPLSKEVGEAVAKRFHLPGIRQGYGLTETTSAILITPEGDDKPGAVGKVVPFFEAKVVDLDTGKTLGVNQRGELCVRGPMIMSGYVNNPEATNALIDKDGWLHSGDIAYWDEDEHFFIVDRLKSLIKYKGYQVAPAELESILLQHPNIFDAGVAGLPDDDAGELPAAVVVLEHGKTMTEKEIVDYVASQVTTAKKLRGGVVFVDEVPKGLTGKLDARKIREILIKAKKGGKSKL
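Purified P. pyralis luciferase, 10 nM final, with Km-level 10 uM D-luciferin and 10 uM ATP in 50 mM Tris acetate pH 7.5, 10 mM Mg acetate, 0.01% Tween-20, 0.05% BSA; 6-point qHTS titration about 60 µM downward; luminescence read.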
Rab9 promoter act = Rab9 promoter activation. Huh7 Rab9 promoter-luciferase reporter, luminescence, 24 h. Potency, µM (series often up to 9.22 µM), most hits filed as activators. 320,000 tested, 2.8% active. AID 485297; note: nearly all actives have a fitted effect of over 60% in size
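Huh7 reporter line, Rab9 promoter upstream of luciferase. Compound exposure 24 h at 37 °C in reduced-serum medium with 10% FBS. Read-out: luminescence.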
uPA surface inh = cell surface uPA generation inhibition | cell surface uPA generation assay, qHTS | Potency, µM (highest dose often 38.3 µM), actives largely listed as inhibitors | 330,000 tested, 0.31% active | AID 540303; active = well fitted inhibition curve with a large enough effect; inconclusive = small, poorly fitted or top-dose-only effect; inactive = no such curve, though single readings can be large or run the other way; tested in mouse RAW 264.7 cells; note: nearly all actives have a fitted effect of over 55% in size
SMN2 splice enh = enhancers of SMN2 splice variant expression. HEK293 SMN2-luciferase splicing reporter, luminescence, 30-36 h. 210,000 tested, 2.8% active. Potency, µM (top dose mostly 46.1 µM), hits mostly activators. AID 1458; note: nearly all actives have a fitted effect of over 55% in size
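HEK293 cells carry an SMN2 minigene-luciferase reporter in which exon 7 inclusion puts luciferase in frame. Cells were seeded at 2000 cells/well, attached for 10-12 hours, then exposed to compounds for 30-36 hours at 37C before ONE-Glo luminescence.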
ELG1 genotox = genotoxicity induction in ELG1-luciferase HEK293T cells; HEK293T ELG1-luciferase reporter, luminescence, 16 h; Potency, µM (highest dose often 46 µM), usual class: activators; 330,000 tested, 1.3% active; note: nearly all actives have a fitted effect of over 60% in size
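Reporter readout depends on ELG1 protein level, which increases with genetic stress. After 16 hr compound exposure at 37 °C, luciferase activity was quantified using ONE-Glo.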
NPC1 promoter act = activators of NPC1 promoter; AID 485313; Potency, µM (series often up to 9.22 µM), actives largely listed as activators; Huh7 NPC1 promoter luciferase reporter, 24 h; 320,000 tested, 2.4% active; note: nearly all actives have a fitted effect of over 60% in size
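In 1536-well qHTS, Huh7 cells harboring an NPC1 promoter–luciferase construct received compound for 24 h; activation was quantified by luminescence following luciferase reagent addition.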
Large screens that a line does not name were inactive. Unless noted, calls come from the whole dose curve; as a rule, active = well fitted curve in the direction sought with a large enough effect; inconclusive = small, poorly fitted or top-dose-only effect, or another doubt; inactive = no such curve, though single readings can be large; an effect the other way counts as inactive or inconclusive.

COc1ccc(CC(=O)Nc2cccc(-c3nnc(-c4ccc(C)cc4)o3)c2)cc1OC	FLuc counter 3µM
CC(C)Cn1ccc(=O)n(CC(C)C)c1=O	none
CCCc1ccc(OCc2ccc(C(=O)Nc3ccccc3C(=O)OC)o2)cc1	FLuc counter 19µM, SMN2 splice enh inconclusive (no result: Rab9 promoter act, uPA surface inh, ELG1 genotox, NPC1 promoter act)
Cc1ccc(C)c([C@@H]2NC(=O)c3ccccc3N2)c1	none (no result: FLuc counter, Rab9 promoter act, uPA surface inh, ELG1 genotox, NPC1 promoter act)
CC(=O)c1cccc(NC(=S)NC(=O)c2ccccc2Br)c1	FLuc counter 17µM
Cc1cccc(Nc2c([N+](=O)[O-])c(=O)n(C)c3ccccc23)c1	FLuc counter 21µM
COc1cccc(/C=N\n2c(C)nnc2C)c1OC	none (no result: SMN2 splice enh)
c1ccc(CNc2nc(-c3cccnc3)cs2)cc1	FLuc counter inconclusive
COc1ccc(-c2cnn3c(N)c(S(=O)(=O)C(C)(C)C)cnc23)cc1	FLuc counter inconclusive (no result: uPA surface inh)
NC(=O)C1=NOC(CNc2ncc(C(F)(F)F)cc2Cl)C1 (stereo not given)	FLuc counter inconclusive, Rab9 promoter act inconclusive, ELG1 genotox 23µM
CC(=O)c1cccc(NC(=O)c2cc(-c3cccs3)on2)c1	FLuc counter 0.849µM, ELG1 genotox inconclusive (no result: SMN2 splice enh)
CCCC(=O)Nc1ccc(NC(=O)c2ccccc2)nc1	FLuc counter 4.8µM, Rab9 promoter act 0.28µM, ELG1 genotox inconclusive, NPC1 promoter act 0.32µM (no result: SMN2 splice enh)
CC1=C(c2ccc(F)cc2)S(=O)(=O)NC1=NCc1ccccc1Cl	none (no result: Rab9 promoter act, uPA surface inh, SMN2 splice enh, ELG1 genotox, NPC1 promoter act)
O=Nc1c(O)[nH]c2ccccc12.[Cu].[O-]/N=C1/C(=[OH+])Nc2ccccc21	none (no result: FLuc counter, Rab9 promoter act, uPA surface inh, ELG1 genotox, NPC1 promoter act)
Cc1ccc(/C=N/Nc2cc(C)nc(NCc3ccccc3)n2)cc1	FLuc counter 10.7µM (no result: SMN2 splice enh)
COc1ccc(S(=O)(=O)n2ccc(-c3cnc(-c4ccccc4)s3)n2)cc1	Rab9 promoter act inconclusive
Cc1ccc(C(=O)CSc2nnnn2C(C)C)c(C)c1	FLuc counter 0.67µM, Rab9 promoter act 2.8µM, SMN2 splice enh 0.79µM, ELG1 genotox inconclusive, NPC1 promoter act 2.8µM
Cn1ccnc1SCC(=O)N1CCc2ccccc21	FLuc counter 15.1µM, Rab9 promoter act 2.82µM, ELG1 genotox inconclusive, NPC1 promoter act 2.24µM (no result: SMN2 splice enh)
Cc1ccc(-c2cc(C(=O)N/N=C/C=C/c3ccccc3)n[nH]2)s1	FLuc counter 9.5µM
CCc1ccc(-c2nc3ccc(Br)cc3c(C(=O)O)c2C)s1	FLuc counter 21µM, SMN2 splice enh inconclusive
COc1ccc(C(=O)n2nc(-c3ccco3)nc2NCc2cccs2)cc1	SMN2 splice enh inconclusive (no result: Rab9 promoter act, uPA surface inh, ELG1 genotox, NPC1 promoter act)
CC(C)C1Oc2ccccc2C(=O)N(CC(=O)c2ccc3c(c2)OCCO3)C1=O (stereo not given)	FLuc counter 2.4µM, Rab9 promoter act 1.4µM, ELG1 genotox inconclusive, NPC1 promoter act 1.1µM (no result: SMN2 splice enh)
CC1CCC/C(=C\Nc2ccc3c(c2)OCO3)C1=O (stereo not given)	FLuc counter 8.49µM, Rab9 promoter act inconclusive, SMN2 splice enh inconclusive, ELG1 genotox 10.3µM, NPC1 promoter act inconclusive
O=C(CSc1nnc2ccccn12)c1ccc2c(c1)OCCO2	FLuc counter 4.8µM, Rab9 promoter act 1µM, SMN2 splice enh 11µM, ELG1 genotox 2.9µM, NPC1 promoter act 1.1µM
O=C(Nc1ccccc1)Nc1sccc1-c1nc2ccccc2s1	FLuc counter 15µM (no result: SMN2 splice enh)
CCOc1ccc(NC(=O)c2oc3ccccc3c2NC(=O)c2cc3ccccc3o2)cc1	none (no result: Rab9 promoter act, uPA surface inh, ELG1 genotox, NPC1 promoter act)
O=c1[nH][nH]c(=S)c(=O)[nH]1	none (no result: FLuc counter, Rab9 promoter act, uPA surface inh, ELG1 genotox, NPC1 promoter act)
Cc1ccc(C(=O)Oc2oc(-c3ccccc3)nc2C=Nc2ccc(N(C)C)cc2)cc1	FLuc counter 13µM, Rab9 promoter act inconclusive, SMN2 splice enh 8.9µM, ELG1 genotox inconclusive, NPC1 promoter act inconclusive
O=C(c1cnccn1)N1CCC2(CC1)CN(c1ncccn1)C2	none (no result: FLuc counter, Rab9 promoter act, uPA surface inh, ELG1 genotox, NPC1 promoter act)
CN1CCN(c2ccc(S(=O)(=O)N3CCOCC3)cc2NC(=O)C2CCCCC2)CC1	none (no result: FLuc counter, Rab9 promoter act, SMN2 splice enh, ELG1 genotox, NPC1 promoter act)
CC1(COc2ccc(CC3SC(=O)NC3=O)cc2)CCCCC1 (stereo not given)	none (no result: FLuc counter, Rab9 promoter act, uPA surface inh, ELG1 genotox, NPC1 promoter act)
CS(=O)(=O)c1cnc2c(-c3ccsc3)cnn2c1N	FLuc counter 11µM, Rab9 promoter act 2.8µM, SMN2 splice enh 13µM, ELG1 genotox 21µM, NPC1 promoter act 2.8µM
Cc1ccc(OCC(=O)Nc2cc(-c3cccc(C)c3)nn2-c2ccccc2)cc1	none (no result: Rab9 promoter act, uPA surface inh, SMN2 splice enh, ELG1 genotox, NPC1 promoter act)
CC(=O)c1ccc(NC(=O)CSc2ccc3nc(-c4ccccc4)cn3n2)cc1	FLuc counter 12µM (no result: Rab9 promoter act, uPA surface inh, SMN2 splice enh, ELG1 genotox, NPC1 promoter act)
CCOC(=O)C1CCN(S(=O)(=O)c2cc(-c3cc(C)no3)ccc2OC)CC1	none (no result: Rab9 promoter act, uPA surface inh, SMN2 splice enh, ELG1 genotox, NPC1 promoter act)
